Assay results published in the supplement of paper PMC11732987, “Enantioselective OTUD7B fragment discovery through chemoproteomics screening and high-throughput optimisation” (Communications Chemistry, 2025).

Key:
Test in all cases: log2 ratio of Biotin-Ahx-Ub-VS probe labelling (fragment/DMSO); higher = less target engagement (more negative = stronger competition), active = hit call of the paper (q ≤ 0.05, log2 ratio ≤ -1)
Conditions in all cases: compound concentration: 200 uM; treatment time: 3 h
USP42 = molecular target: T1, USP42 (UniProt Q9H9J4)
T1 sequence (whole entry): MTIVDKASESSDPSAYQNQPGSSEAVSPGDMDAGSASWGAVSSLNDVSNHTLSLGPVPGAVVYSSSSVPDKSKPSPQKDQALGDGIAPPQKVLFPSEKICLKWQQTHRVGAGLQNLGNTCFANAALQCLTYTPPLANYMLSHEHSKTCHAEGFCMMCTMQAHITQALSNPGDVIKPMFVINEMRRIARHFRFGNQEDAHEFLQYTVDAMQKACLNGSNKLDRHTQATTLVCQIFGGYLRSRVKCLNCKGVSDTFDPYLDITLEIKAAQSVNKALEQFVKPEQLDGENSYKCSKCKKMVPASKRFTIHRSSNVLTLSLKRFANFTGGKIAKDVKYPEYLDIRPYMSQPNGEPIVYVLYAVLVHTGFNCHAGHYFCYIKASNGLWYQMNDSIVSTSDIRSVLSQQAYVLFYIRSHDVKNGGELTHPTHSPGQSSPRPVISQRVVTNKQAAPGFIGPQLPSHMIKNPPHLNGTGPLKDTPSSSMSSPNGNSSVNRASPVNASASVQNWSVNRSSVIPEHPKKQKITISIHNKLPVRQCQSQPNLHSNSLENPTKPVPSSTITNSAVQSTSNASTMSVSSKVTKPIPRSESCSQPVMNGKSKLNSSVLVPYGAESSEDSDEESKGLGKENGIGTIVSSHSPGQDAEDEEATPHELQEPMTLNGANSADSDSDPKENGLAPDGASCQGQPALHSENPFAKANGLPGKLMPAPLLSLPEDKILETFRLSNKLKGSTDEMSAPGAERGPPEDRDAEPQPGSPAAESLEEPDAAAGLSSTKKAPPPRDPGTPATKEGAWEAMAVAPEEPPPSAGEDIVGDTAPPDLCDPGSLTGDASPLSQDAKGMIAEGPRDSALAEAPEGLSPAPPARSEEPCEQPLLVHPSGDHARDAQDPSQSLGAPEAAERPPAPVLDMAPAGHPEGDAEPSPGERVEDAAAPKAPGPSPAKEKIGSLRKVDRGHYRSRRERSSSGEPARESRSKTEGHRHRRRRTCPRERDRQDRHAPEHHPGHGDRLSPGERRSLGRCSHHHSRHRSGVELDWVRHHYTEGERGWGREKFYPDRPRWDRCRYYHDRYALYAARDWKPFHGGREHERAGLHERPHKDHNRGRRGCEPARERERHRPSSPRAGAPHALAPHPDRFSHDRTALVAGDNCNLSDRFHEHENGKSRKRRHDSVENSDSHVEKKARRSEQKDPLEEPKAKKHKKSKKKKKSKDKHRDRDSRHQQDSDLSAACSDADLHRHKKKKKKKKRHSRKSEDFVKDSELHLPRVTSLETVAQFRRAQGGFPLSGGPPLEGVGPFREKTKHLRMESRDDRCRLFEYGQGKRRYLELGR
Outline: (§1)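 Labelled DUBs were enriched with NeutrAvidin, digested with LysC and trypsin, and run by diaPASEF LC-MS/MS. The labelling used Biotin-Ahx-Ub-VS at 0.5 µM final for 1 h on HEK293T lysate (495 µg per sample) previously treated in triplicate with fragment at 200 µM or vehicle for 3 h. Values are average log2 fragment/vehicle ratios by unpaired t-test on global-median-normalised Spectronaut quantities of proteins with ≥2 unique peptides.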

USP46 = USP46 (UniProt P62068)
Chain of USP46 (P62068 whole entry): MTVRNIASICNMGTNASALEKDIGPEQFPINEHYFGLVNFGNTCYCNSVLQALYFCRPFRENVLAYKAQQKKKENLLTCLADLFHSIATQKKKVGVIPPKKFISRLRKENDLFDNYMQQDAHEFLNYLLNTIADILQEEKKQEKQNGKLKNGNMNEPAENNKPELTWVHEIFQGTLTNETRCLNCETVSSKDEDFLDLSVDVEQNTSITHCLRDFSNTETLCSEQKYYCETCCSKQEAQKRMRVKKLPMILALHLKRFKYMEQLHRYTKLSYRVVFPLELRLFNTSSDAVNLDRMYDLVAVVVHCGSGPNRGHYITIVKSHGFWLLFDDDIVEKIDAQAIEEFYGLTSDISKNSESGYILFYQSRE
Outline: as §1

USP47 = molecular target: T2, USP47 (UniProt Q96K76)
T2 sequence (whole entry): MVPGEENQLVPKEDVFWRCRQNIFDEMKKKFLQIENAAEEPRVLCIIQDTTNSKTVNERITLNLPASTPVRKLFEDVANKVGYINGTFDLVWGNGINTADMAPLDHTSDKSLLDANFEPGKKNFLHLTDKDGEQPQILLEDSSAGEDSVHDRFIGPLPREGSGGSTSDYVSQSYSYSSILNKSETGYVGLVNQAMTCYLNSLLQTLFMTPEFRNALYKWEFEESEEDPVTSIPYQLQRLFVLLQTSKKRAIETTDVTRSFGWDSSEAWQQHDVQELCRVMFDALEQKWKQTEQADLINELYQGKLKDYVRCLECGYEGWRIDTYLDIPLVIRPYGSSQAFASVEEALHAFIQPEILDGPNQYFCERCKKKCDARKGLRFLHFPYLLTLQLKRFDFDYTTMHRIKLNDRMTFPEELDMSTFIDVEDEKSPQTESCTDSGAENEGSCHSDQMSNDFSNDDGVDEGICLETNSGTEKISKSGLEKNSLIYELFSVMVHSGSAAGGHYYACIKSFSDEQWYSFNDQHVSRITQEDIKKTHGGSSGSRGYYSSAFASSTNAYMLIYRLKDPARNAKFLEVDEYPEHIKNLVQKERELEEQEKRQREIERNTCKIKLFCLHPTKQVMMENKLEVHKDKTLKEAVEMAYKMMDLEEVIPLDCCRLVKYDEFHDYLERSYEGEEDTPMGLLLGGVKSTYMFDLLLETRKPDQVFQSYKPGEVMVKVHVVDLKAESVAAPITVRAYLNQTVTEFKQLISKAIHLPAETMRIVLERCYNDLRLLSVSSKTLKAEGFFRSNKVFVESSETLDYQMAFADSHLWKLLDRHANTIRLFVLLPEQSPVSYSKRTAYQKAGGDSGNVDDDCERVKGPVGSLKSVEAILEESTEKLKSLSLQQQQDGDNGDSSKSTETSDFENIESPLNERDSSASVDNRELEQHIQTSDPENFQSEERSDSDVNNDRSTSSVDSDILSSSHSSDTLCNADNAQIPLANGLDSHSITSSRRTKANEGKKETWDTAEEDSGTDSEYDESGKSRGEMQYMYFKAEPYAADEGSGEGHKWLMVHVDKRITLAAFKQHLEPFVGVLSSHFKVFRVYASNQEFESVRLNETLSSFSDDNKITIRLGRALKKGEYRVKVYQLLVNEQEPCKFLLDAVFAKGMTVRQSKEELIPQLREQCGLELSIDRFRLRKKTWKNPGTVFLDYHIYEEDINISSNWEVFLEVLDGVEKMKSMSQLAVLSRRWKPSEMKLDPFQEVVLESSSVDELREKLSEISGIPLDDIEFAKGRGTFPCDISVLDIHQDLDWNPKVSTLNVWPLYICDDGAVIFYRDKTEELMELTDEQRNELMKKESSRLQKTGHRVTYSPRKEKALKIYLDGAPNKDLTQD
Outline: as §1

USP48 = molecular target: T3, USP48 (UniProt Q86UV5)
T3 sequence (whole entry): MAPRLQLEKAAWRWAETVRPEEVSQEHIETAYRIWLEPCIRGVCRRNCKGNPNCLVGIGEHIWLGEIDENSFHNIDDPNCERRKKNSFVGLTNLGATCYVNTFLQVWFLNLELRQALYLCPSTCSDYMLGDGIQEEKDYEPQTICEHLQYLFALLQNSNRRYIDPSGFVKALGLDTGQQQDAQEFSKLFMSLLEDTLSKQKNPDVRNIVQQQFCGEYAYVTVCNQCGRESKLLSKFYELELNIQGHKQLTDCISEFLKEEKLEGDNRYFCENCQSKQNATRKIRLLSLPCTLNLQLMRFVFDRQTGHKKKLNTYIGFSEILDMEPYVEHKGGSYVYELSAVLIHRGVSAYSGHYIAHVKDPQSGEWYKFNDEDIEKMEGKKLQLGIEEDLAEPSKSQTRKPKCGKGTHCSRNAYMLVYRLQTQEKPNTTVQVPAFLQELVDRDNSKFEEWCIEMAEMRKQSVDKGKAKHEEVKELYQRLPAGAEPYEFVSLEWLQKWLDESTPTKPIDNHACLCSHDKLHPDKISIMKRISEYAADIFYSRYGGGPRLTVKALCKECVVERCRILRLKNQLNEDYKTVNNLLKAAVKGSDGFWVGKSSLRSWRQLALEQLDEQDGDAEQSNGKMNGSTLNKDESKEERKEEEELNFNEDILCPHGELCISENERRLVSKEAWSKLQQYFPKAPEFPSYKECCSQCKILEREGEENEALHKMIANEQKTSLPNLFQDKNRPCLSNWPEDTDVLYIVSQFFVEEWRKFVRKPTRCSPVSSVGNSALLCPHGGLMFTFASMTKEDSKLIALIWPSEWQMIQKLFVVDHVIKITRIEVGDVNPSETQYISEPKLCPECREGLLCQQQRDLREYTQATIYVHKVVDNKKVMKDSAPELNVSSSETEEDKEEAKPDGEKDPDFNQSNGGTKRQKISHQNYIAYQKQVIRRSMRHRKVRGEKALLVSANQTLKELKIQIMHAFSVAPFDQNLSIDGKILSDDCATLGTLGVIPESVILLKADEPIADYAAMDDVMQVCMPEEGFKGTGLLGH
Outline: as §1

USP5 = molecular target: T4, USP5 (UniProt P45974)
T4 sequence (whole entry): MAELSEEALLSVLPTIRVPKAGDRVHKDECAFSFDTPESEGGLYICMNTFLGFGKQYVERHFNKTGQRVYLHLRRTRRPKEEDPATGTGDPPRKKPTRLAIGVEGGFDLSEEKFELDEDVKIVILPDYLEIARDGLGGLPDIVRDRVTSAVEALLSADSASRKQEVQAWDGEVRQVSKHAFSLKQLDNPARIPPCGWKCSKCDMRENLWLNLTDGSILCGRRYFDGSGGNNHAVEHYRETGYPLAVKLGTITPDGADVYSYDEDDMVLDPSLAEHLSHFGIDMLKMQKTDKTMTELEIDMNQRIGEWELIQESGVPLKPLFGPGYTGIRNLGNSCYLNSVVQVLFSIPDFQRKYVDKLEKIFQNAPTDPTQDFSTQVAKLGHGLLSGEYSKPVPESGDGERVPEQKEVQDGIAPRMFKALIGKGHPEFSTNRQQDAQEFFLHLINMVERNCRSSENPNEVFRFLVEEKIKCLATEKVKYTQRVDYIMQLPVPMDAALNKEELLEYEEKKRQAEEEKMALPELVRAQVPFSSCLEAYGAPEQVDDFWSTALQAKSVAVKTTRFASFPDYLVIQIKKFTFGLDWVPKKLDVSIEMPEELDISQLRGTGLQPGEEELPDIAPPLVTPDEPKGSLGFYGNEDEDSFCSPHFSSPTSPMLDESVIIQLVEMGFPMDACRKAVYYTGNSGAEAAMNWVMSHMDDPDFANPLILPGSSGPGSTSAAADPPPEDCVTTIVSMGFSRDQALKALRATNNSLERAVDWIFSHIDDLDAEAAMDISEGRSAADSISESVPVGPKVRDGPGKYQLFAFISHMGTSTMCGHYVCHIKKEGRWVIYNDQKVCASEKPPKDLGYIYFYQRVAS
Outline: as §1

USP54 = USP54 (UniProt Q70EL1)
Outline: as §1

USP7 = USP7 (UniProt Q93009)
Chain of USP7 (Q93009 whole entry, looked up): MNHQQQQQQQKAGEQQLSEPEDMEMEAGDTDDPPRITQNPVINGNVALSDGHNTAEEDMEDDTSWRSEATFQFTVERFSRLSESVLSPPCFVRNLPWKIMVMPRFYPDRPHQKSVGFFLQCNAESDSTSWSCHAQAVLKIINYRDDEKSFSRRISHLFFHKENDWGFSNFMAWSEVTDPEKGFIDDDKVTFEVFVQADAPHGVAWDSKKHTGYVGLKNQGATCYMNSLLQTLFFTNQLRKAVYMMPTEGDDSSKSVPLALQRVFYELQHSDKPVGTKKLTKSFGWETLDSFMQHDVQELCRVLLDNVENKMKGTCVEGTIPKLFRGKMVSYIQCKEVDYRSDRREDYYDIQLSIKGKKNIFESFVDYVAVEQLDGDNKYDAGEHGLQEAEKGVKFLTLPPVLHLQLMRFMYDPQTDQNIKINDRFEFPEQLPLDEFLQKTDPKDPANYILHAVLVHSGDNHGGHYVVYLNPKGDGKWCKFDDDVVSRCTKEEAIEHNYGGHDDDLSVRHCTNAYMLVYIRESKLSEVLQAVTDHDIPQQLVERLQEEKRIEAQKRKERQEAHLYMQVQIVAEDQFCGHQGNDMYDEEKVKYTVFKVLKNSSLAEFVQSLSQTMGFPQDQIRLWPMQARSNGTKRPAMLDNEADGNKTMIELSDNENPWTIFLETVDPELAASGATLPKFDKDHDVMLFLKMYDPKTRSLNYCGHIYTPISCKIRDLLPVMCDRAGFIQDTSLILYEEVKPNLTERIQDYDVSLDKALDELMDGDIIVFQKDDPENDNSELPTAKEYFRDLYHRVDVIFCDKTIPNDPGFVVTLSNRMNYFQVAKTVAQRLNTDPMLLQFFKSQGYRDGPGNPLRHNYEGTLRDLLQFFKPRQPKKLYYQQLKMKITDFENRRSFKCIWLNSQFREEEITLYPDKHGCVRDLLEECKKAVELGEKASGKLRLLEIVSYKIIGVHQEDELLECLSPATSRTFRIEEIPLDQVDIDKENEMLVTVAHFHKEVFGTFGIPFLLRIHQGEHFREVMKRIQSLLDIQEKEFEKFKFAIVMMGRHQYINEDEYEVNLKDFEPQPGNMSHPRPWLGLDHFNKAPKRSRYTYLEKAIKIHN
Outline: as §1

USP8 = molecular target: T5, USP8 (UniProt P40818)
T5 sequence (whole entry): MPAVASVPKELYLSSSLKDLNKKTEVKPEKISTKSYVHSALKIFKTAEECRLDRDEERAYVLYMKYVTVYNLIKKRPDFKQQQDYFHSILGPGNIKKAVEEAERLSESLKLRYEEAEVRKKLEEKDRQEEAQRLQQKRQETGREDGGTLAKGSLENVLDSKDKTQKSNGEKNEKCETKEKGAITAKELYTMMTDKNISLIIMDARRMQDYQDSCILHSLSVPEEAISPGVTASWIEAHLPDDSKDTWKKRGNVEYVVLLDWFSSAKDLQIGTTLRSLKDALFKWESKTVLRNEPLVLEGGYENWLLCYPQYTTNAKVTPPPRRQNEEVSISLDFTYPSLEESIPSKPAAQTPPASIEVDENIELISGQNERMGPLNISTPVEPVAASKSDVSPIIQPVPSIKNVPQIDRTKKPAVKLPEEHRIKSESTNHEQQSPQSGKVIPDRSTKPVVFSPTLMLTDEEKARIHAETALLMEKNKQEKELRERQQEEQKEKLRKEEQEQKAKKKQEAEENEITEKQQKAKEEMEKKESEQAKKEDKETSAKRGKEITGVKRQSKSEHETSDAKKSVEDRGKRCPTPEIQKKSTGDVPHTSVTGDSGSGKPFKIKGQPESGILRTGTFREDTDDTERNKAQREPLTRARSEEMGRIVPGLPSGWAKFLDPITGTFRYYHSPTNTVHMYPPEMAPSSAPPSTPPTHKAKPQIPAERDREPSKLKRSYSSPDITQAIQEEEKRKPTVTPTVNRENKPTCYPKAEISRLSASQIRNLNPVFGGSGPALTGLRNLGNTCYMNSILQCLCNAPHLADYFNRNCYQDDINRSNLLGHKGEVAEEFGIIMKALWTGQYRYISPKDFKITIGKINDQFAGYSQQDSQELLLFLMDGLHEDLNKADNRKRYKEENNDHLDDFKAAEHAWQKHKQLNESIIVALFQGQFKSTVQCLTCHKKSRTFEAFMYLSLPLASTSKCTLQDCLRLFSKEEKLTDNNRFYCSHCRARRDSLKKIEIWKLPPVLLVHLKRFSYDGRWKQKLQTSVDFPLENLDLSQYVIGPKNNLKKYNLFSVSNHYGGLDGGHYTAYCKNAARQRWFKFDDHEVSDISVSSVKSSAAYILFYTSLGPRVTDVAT
Outline: as §1

USP9X = USP9X (UniProt Q93008)
Chain of USP9X (Q93008 whole entry): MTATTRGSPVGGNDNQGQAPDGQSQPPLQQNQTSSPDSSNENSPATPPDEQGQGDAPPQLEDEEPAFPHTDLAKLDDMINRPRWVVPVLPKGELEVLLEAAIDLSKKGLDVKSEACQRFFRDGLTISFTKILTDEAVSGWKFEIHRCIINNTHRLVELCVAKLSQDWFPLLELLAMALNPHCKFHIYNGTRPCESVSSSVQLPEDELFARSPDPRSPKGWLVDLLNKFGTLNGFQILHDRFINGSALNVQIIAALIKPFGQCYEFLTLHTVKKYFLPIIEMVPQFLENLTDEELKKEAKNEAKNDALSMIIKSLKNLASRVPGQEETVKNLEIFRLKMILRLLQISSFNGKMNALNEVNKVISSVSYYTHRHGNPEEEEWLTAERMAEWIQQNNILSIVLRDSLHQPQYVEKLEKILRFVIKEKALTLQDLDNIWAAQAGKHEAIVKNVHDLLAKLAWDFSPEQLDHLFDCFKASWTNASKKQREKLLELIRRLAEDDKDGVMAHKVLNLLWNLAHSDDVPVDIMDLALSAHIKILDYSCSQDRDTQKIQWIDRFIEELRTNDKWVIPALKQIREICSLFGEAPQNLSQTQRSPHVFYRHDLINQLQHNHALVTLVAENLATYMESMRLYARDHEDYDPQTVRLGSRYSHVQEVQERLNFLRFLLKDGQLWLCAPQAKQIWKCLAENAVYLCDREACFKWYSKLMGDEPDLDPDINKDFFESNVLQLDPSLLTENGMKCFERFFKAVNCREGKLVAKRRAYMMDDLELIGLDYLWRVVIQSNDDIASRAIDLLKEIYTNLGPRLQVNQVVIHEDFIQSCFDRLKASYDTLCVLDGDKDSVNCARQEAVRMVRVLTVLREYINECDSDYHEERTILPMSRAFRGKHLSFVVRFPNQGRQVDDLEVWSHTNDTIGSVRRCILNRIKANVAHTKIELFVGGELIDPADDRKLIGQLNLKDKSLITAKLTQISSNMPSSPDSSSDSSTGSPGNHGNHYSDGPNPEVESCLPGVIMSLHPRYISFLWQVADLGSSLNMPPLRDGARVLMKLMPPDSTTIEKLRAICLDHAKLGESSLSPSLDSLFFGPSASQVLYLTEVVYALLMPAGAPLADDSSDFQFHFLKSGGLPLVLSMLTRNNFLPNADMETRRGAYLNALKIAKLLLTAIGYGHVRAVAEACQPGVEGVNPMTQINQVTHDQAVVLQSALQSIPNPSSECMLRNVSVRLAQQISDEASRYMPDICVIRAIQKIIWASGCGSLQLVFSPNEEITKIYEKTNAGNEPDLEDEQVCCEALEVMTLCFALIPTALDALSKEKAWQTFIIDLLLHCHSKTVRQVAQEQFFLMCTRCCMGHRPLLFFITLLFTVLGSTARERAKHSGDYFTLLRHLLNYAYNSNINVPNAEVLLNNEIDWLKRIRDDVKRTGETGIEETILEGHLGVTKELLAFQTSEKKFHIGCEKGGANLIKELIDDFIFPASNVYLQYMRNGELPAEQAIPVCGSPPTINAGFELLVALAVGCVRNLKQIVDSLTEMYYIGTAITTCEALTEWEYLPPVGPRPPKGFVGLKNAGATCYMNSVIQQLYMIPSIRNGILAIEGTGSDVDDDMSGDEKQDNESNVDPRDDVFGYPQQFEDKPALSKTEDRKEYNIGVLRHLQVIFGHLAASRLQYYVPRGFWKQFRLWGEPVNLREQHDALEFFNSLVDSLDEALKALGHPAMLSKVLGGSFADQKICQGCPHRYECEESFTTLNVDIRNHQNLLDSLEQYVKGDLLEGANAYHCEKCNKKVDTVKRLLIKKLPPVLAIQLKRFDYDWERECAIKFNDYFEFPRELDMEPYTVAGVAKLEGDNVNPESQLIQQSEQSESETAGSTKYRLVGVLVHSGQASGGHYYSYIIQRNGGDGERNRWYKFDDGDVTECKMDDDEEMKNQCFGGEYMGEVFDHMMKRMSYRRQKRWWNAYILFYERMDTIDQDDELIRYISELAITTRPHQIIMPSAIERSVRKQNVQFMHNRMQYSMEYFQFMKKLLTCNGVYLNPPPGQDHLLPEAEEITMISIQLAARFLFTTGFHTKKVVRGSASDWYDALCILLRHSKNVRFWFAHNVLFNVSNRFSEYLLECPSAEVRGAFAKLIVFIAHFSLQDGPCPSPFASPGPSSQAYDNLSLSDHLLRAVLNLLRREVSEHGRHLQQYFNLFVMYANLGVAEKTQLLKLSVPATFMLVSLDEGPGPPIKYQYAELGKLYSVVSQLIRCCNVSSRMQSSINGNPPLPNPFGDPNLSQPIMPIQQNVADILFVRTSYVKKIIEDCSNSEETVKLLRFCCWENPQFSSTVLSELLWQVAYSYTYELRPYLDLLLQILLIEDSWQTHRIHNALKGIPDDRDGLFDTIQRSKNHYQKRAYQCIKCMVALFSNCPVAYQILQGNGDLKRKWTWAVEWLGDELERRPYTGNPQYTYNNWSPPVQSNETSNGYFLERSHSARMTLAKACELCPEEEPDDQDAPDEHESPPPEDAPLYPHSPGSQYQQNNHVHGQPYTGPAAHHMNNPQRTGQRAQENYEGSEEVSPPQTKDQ
Outline: as §1

UniProt O00487 = molecular target: UniProt O00487
Chain of UniProt O00487 (O00487 whole entry): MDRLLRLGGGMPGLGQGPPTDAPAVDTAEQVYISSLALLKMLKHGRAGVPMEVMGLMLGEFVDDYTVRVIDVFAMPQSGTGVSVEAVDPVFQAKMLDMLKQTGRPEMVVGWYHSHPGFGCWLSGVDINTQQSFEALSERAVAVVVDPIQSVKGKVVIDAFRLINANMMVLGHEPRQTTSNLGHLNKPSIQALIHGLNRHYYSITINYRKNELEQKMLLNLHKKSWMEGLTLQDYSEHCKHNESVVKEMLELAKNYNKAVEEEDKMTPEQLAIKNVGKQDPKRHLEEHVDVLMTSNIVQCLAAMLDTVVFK
Outline: as §1

Measured: log2 ratio of Biotin-Ahx-Ub-VS probe labelling

Cc1ccc(C)c(Oc2ccc(CNC(=O)CCl)cn2)c1.Cl
inactive: USP42 -0.119 | USP46 0.00613 | USP47 -0.424 | USP48 -0.619 | USP5 -0.165 | USP54 0.136 | USP7 -0.376 | USP8 -0.519 | USP9X -0.677 | UniProt O00487 -0.0677

O=C(CCl)N1CCCC2CCCCC21 (stereo not given)
inactive: USP42 0.484 | USP46 -0.132 | USP47 -0.696 | USP48 -0.516 | USP5 0.0316 | USP54 0.268 | USP7 -0.486 | USP8 -0.0438 | USP9X -0.183 | UniProt O00487 -0.107

O=C(CCl)N1CCc2sccc2C1
active: USP7 -1.34
inactive: USP42 0.32 | USP46 -0.578 | USP47 -0.774 | USP48 -0.677 | USP5 -0.108 | USP54 -0.356 | USP8 0.015 | USP9X -0.286 | UniProt O00487 0.0182
